# Test results reported in PubChem BioAssay (NCATS).
# Values without a mark were called inactive. Records with an inconclusive call do not appear. Calls of active or inactive are those of the source. Unless noted, calls follow the shape of the dose curve; as a rule, active = well fitted curve in the direction sought with a large enough effect; inconclusive = small, poorly fitted or top-dose-only effect, or another doubt; inactive = no such curve, though single readings can be large; an effect the other way counts as inactive or inconclusive.
# Columns and labels:
# [1] = biological target: Lysosomal acid glucosylceramidase (Homo sapiens) (UniProt P04062); assay: Glucocerebrosidase-p2 (AID 348; in the data active = potency below about 10 µM; also: potency is read from the fitted curve at half-maximal effect); conditions: purified GBA, blue fluorogenic substrate, 40 min
# Method in brief: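 Normal human glucocerebrosidase (0.2 nM) with blue fluorogenic substrate (80 uM final) in citrate/phosphate pH 5.9 with 10mM sodium taurocholate, 0.01% tween-20; 40 min RT, NaOH/glycine stop; fluorescence Ex 365/Em 440; AC50 from a titration from 0.6 nM upwards.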
# [2] = AP1 Signaling Pathway (AID 357; active = well fitted curve in either direction with a large enough effect, not every such curve was filed as active;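 also: ME-180 reporter cells stimulated with EGF at its EC50 level; % is scaled to controls: 0 for no effect and ±100 for the full control effect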); conditions: ME-180 AP-1-bla reporter, EGF-induced, beta-lactamase ratio, 5 h; at 7.69 µM (top of the series) unless noted
# Method in brief: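 Read-out was the 460nm/530nm emission ratio (excitation 405nm) after CCF4 loading for 2.5 hours at room temperature. Cells carried an AP-1-driven beta-lactamase reporter, were stimulated with EC50 EGF plus compound for 5 hours, and AC50 values came from titrations.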
# [3] = biological target: Cytochrome P450 1A2 (Homo sapiens) (UniProt P05177); assay: p450-cyp1a2 (AID 410; calls by dose curve; also: potency is read from the fitted curve at half-maximal effect;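 as to activity change, negative = inhibition: -100% = full effect of reference inhibitor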); conditions: recombinant CYP1A2, luciferin-ME demethylation, luminescence; series mostly up to 57 µM
# Method in brief: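 Read-out is luminescence from luciferin produced by CYP1A2 demethylation of Luciferin-ME (100uM, at Km). Detection reagent stopped the 60 min NADPH-dependent reaction; signals were normalized to 57 uM furafylline.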
# [4] = NFAT Signaling Pathway (AID 444; active = well fitted curve in either direction with a large enough effect, not every such curve was filed as active;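 also: carbachol stimulus at about its EC50 of 1 µM final; % is scaled to controls: 0 for no effect and ±100 for the full control effect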); conditions: Jurkat NFAT-bla M1, carbachol, beta-lactamase ratio, 5 h; at 7.69 µM (top of the series) unless noted
# Method in brief: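 Jurkat cells carrying an NFAT-driven β-lactamase reporter and co-transfected muscarinic M1 receptor were treated with compound plus carbachol (1 uM final, an EC50 level) for 5 h at 37 °C. CCF4 loading followed for 1 h at RT; 460/530 nm ratio gave %activity.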
# [5] = Stat Signaling Pathway (AID 446; active = well fitted curve in either direction with a large enough effect, not every such curve was filed as active;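 also: ME-180 cervical cancer cells given 40 pM IL-6 alongside compound; SIE-controlled beta-lactamase reporter measured as 460/530 nm FRET emission ratio; % is scaled to controls: 0 for no effect and ±100 for the full control effect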); conditions: ME-180 SIE beta-lactamase reporter, IL-6 stimulated, 5 h; at 7.69 µM (top of the series) unless noted
# Method in brief: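 Emission at 460 and 530 nm (excitation 405 nm) reports SIE-controlled beta-lactamase in ME-180 cells. Cells received compound with 40 pM IL-6 for 5 hrs at 37 C; data scaled between 300 pM IL-6 and 125 nM JAK-inhibitor controls.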
# [6] = biological target: Glucocorticoid receptor (Homo sapiens) (UniProt P04150); assay: GR-GFP Redistribution (AID 450;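 active = compounds whose dose series gives a full or clear partial fitted curve of increased nuclear translocation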; also: potency is read from the fitted curve at half-maximal effect); conditions: U2OS GR-GFP nuclear translocation, laser cytometry, 2 h
# [7] = biological target: Glucocorticoid receptor (Homo sapiens) (UniProt P04150); assay: GR-EFC Redistribution (AID 451; calls by dose curve; also: potency is read from the fitted curve at half-maximal effect); conditions: CHO-K1 GR-EFC translocation, beta-gal luminescence, 2 h
# Method in brief: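 CHO-K1 cells stably expressing nuclear-localized β-gal enzyme acceptor and GR fused C-terminally to the enzyme donor fragment; ligand-driven nuclear translocation restores β-gal by complementation. Compounds titrated up to 46 uM final, 2 h at 37 °C; luminescence read.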
# [8] = biological target: Mitogen-activated protein kinase 10 (Mus musculus) (UniProt Q61831); assay: JNK3 AlphaScreen Assay (AID 530; active = well fitted curve in either direction with a large enough effect, not every such curve was filed as active;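 also: kinase came from lysate of stimulated human HepG2 cells; signal reports phosphorylation of biotinylated GST-cJun 1-79 at Ser73 with 10 µM ATP; % is scaled to controls: 0 for no effect and ±100 for the full control effect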); conditions: JNK3 lysate, c-Jun phosphorylation; series mostly up to 57.1 µM
# Method in brief: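 Biotinylated GST-cJun(1-79) served as substrate for JNK3 in HepG2 lysates stimulated with IL-1beta and TNF-alpha. ATP was 10 uM final, pH 7.6. Ser73 phosphorylation was quantified by AlphaScreen (680 nm excitation).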
# [9] = biological target: 3',5'-cyclic-AMP phosphodiesterase 4B (Homo sapiens) (UniProt Q07343); assay: qHTS Assay for Inhibitors of PDE-IV (AID 607; active = well fitted activation curve with a large enough effect in the main read-out, with a control signal flat, not every such curve was filed as active; also: % of control where 0% means no effect); conditions: HEK293 ACTOne CNG channel cells, membrane potential fluorescence; series mostly up to 22.9 µM
# Method in brief: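 The readout is membrane depolarisation from a cAMP-sensing CNG channel, detected with a potential dye at ex 535/em 590. Cells were HEK293-derived (endogenous PDE-IV) at 1000 cells/well, titrated up to 22.9 uM final.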
# [10] = biological target: Cytochrome P450 3A4 (Homo sapiens) (UniProt P08684); assay: qHTS Assay for Inhibitors and Substrates of Cytochrome P450 3A4 (AID 884); conditions: recombinant CYP3A4, Luciferin-PPXE luminescence; series mostly up to 57.1 µM; also: potency is read from the fitted curve at half-maximal effect; nearly all actives have a fitted effect of over 50% in size
# Method in brief: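 Luminescent readout of luciferin produced by CYP3A4 (20 nM) dealkylation of Luciferin-PPXE, 25 uM (its KM). NADPH-driven reaction ran 60 min at RT after 10 min compound preincubation; data scaled to 57 uM ketoconazole as 100% inhibition.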
# [11] = biological target: Cytochrome P450 3A4 (Homo sapiens) (UniProt P08684); assay: qHTS Assay for Activators of Cytochrome P450 3A4 (AID 885); conditions: recombinant CYP3A4, Luciferin-PPXE luminescence, 60 min; series mostly up to 57.1 µM; also: nearly all actives have a fitted effect of over 65% in size
# Method in brief: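 Activators are scored by enhanced luminescence from CYP3A4 conversion of luciferin-PPXE (25uM, equal to KM) to luciferin, after 60 min at RT with an NADPH-regenerating system.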
# [12] = biological target: Cytochrome P450 2C19 (Homo sapiens) (UniProt P33261); assay: qHTS Assay for Inhibitors and Substrates of Cytochrome P450 2C19 (AID 899); conditions: recombinant CYP2C19, luciferin-H EGE luminescence; series mostly up to 57.1 µM; also: potency is read from the fitted curve at half-maximal effect; nearly all actives have a fitted effect of over 60% in size
# Method in brief: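 In 50mM KPO4, the reaction held 5nM enzyme and KM-level (10uM) Luciferin-H EGE; it ran 60 min at 37C after NADPH regeneration and a 10 min compound preincubation. Luminescence values were scaled to 57uM ketoconazole as complete inhibition.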
# [13] = biological target: Dual specificity protein kinase CLK4 (Homo sapiens) (UniProt Q9HAZ1); assay: qHTS Assay for Inhibitors of CDC-like Kinase 4 (Kinase-Glo Assay) (AID 1770); conditions: recombinant Clk4, Kinase-Glo ATP depletion luminescence; series mostly up to 66.7 µM; also: nearly all actives have a fitted effect of over 65% in size; also: potency is read from the fitted curve at half-maximal effect
# Method in brief: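 Readout: Kinase-Glo luminescence from ATP left after a 4.5 h room-temperature reaction of 25 nM Clk4 with 100 uM RS peptide and 1 uM ATP (final). Buffer: 25 mM Tris pH 7.5, 10 mM MgCl2.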
# [14] = biological target: Dual specificity protein kinase CLK4 (Homo sapiens) (UniProt Q9HAZ1); assay: qHTS Assay for Inhibitors of CDC-like Kinase 4 (ADP-Glo Assay) (AID 1771); conditions: recombinant CLK4, ADP-Glo luminescence; series mostly up to 80 µM; also: nearly all actives have a fitted effect of over 70% in size; also: potency is read from the fitted curve at half-maximal effect
# Method in brief: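 In this ADP-Glo format, 1 uM ATP and 100 uM RS peptide served as substrates for 25 nM Clk4 in Mg2+/EGTA/DTT/Triton buffer; reactions ran 1 hr at room temperature before luminescent ADP quantification.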
# [15] = biological target: Ubiquitin carboxyl-terminal hydrolase 1 (Homo sapiens) (UniProt O94782); assay: Inhibitors of USP1/UAF1: Pilot qHTS (AID 504865); conditions: purified USP1/UAF1, Ub-rhodamine cleavage fluorescence; series mostly up to 54.9 µM; also: nearly all actives have a fitted effect of over 35% in size; also: potency is read from the fitted curve at half-maximal effect
# Method in brief: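 1nM USP1/UAF1 + cpd, 15 min RT; start w/ Ub-Rho 150nM final; kinetic FL 480/540 nm, 6 reads q60 s. Buffer 50mM HEPES pH 7.8, 0.5mM EDTA, 1mM TCEP, 0.01% Tween-20, 0.1 mg/ml BSA.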
# [16] = Primary qHTS for small molecule stabilizers of the endoplasmic reticulum resident proteome: Secreted ER Calcium Modulated Protein (SERCaMP) assay (AID 1508630); conditions: SH-SY5Y GLuc-SERCaMP (Gaussia luciferase released on ER calcium loss) secretion, thapsigargin, luminescence; series mostly up to 38.4 µM; also: % is scaled to controls: 0 for no effect and ±100 for the full control effect
# Method in brief: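 The SH-SY5Y reporter protocol was run at 3 concentrations up to 38.3 uM (primary) or 11 concentrations (follow-up): 16 h compound, 100 nM thapsigargin for 4 h, then extracellular luciferase luminescence.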
# [17] = biological target: Dual specificity protein kinase CLK4 (Homo sapiens) (UniProt Q9HAZ1); assay: qHTS Assay for Inhibitors of CDC-like Kinase 4 (ADP-FP Assay) (AID 1795); conditions: Transcreener ADP fluorescence polarization; series mostly up to 50 µM;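 also: recombinant human CLK4 phosphorylating RS repeat peptide at 1 µM ATP; % is scaled to controls: 0 for no effect and ±100 for the full control effect; nearly all actives have a fitted effect of over 60% in size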
# Method in brief: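 FP readout: Orange Transcreener ADP2 tracer (4 nM) plus ADP antibody, read after 30 min at room temperature. Kinase step: 6.25 nM Clk4, 100 uM RS peptide, 1 uM ATP, pH 7.5, 1 h.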
# [18] = biological target: Cytochrome P450 2C9 (Homo sapiens) (UniProt P11712); assay: qHTS Assay for Inhibitors and Substrates of Cytochrome P450 2C9 (AID 883); conditions: recombinant CYP2C9, luciferin-H luminescence, 60 min; series mostly up to 57.1 µM; also: % is scaled to controls: 0 for no effect and ±100 for the full control effect; nearly all actives have a fitted effect of over 60% in size
# Method in brief: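 CYP2C9 deoxyluciferin hydroxylation, 37C, 60 min with NADPH regeneration; 10nM enzyme, 100uM Luciferin-H (KM). Glo detection reagent stopped reaction; luminescence normalized to sulphaphenazole (57uM) full inhibition.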
# [19] = qHTS Assay for Identification of Small Molecule Agonists for Hypoxia Response Element Signaling Pathway (AID 914; active = well fitted activation curve with a large enough effect in the signal ratio, with a control signal flat, not every such curve was filed as active; the % refers to the signal ratio; also: potency is read from the fitted curve at half-maximal effect); conditions: ME-180 (cervical carcinoma) HRE-bla reporter, beta-lactamase ratio, CoCl2, 17 h; activation: stronger effect = higher value
# Method in brief: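 HRE-bla ME-180 assay for agonist-like enhancement of an EC50 CoCl2 stimulus: 17 h at 37 degrees Celsius, CCF4 for 2.5 h, ratiometric 460/530 nm signal converted to %Activity and fitted to AC50.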
# Ubiquitin carboxyl-terminal hydrolase 1 (Homo sapiens), sequence (O94782 whole entry, looked up): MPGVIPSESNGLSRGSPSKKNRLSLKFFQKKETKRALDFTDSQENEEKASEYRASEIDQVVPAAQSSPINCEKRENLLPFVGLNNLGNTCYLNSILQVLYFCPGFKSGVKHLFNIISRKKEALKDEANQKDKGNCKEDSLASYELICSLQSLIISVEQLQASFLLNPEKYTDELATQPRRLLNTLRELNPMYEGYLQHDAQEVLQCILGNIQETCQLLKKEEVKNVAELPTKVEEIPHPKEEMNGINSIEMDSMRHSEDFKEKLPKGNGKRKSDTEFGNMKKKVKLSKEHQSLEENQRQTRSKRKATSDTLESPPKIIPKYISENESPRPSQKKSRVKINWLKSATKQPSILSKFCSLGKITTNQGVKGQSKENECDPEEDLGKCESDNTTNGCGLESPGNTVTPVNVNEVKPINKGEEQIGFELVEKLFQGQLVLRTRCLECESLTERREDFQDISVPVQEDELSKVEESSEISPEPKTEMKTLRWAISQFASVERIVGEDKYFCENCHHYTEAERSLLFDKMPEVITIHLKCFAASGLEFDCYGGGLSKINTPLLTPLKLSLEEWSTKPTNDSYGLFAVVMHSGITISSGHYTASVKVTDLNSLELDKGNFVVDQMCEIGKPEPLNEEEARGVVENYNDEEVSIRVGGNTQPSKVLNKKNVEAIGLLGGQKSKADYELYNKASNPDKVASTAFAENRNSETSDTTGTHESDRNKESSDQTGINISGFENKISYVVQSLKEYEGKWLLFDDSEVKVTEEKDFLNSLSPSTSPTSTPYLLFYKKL
# Lysosomal acid glucosylceramidase (Homo sapiens), sequence (P04062 whole entry, looked up): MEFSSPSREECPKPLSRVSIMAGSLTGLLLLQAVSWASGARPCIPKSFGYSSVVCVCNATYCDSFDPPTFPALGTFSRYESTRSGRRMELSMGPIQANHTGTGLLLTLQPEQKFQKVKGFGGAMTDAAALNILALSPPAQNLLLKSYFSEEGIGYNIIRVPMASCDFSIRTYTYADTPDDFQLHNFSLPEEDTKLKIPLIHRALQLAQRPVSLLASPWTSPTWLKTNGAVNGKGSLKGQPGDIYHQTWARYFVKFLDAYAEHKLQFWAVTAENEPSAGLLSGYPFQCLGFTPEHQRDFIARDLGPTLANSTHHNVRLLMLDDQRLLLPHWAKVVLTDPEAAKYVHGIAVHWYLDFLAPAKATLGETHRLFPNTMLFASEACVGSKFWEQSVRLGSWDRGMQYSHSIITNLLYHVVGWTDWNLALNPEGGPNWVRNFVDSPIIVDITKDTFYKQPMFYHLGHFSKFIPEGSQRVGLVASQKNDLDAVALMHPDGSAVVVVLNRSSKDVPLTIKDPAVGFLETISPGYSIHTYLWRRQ
# 3',5'-cyclic-AMP phosphodiesterase 4B (Homo sapiens), sequence (Q07343 whole entry, looked up): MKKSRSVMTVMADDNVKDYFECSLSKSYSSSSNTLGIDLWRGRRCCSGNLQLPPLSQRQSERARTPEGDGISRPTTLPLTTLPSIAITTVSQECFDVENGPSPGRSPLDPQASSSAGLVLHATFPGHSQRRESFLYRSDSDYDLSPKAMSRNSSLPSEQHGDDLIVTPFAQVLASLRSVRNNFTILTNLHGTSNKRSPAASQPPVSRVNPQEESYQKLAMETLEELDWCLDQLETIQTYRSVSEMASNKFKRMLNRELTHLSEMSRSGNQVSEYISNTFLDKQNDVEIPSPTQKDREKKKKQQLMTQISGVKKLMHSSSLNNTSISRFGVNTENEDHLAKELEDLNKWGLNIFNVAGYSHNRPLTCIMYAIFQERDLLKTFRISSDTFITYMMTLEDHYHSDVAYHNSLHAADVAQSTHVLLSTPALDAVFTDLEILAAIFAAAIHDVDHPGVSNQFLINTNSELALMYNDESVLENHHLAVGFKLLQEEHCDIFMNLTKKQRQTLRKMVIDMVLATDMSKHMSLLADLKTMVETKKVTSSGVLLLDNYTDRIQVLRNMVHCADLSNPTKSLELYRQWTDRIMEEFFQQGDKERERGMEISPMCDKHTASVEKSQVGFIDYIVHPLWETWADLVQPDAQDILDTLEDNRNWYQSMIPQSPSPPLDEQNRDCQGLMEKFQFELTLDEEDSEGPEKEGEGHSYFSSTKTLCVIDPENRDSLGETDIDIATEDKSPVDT
# Glucocorticoid receptor (Homo sapiens), sequence (P04150 whole entry, looked up, the tested form may be a part): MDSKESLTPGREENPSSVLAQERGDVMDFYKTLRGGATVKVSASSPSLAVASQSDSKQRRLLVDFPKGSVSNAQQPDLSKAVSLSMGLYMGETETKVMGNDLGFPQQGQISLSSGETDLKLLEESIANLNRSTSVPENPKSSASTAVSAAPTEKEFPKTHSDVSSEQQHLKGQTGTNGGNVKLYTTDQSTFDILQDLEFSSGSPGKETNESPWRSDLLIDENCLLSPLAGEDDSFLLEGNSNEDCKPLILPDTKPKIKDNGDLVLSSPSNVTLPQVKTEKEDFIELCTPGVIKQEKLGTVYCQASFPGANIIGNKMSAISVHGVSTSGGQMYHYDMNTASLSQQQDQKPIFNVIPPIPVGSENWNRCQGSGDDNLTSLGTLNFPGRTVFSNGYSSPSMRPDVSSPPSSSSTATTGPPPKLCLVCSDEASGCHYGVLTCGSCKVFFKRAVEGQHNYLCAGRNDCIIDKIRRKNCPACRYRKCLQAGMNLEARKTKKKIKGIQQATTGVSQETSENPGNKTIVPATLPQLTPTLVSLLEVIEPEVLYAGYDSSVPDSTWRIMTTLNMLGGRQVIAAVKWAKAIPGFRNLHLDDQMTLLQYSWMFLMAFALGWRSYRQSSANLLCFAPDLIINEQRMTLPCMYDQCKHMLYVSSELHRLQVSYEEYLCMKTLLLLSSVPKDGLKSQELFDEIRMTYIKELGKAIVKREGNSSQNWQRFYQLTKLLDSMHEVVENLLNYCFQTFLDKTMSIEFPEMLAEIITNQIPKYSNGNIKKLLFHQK
# Cytochrome P450 1A2 (Homo sapiens), sequence (P05177 whole entry, looked up): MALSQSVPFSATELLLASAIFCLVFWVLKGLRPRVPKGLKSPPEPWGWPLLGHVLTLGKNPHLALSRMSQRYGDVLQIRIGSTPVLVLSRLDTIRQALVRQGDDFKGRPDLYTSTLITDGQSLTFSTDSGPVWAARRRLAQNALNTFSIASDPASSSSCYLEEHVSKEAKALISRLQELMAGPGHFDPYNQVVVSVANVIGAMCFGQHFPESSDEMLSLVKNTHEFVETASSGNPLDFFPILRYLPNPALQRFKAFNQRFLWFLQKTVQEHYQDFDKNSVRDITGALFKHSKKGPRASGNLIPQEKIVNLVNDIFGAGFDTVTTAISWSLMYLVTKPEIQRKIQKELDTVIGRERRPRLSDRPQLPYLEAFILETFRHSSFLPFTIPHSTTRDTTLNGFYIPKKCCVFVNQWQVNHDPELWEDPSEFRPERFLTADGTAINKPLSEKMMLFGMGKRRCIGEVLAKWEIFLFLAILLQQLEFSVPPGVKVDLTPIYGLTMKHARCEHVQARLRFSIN
# Dual specificity protein kinase CLK4 (Homo sapiens), sequence (Q9HAZ1 whole entry, looked up): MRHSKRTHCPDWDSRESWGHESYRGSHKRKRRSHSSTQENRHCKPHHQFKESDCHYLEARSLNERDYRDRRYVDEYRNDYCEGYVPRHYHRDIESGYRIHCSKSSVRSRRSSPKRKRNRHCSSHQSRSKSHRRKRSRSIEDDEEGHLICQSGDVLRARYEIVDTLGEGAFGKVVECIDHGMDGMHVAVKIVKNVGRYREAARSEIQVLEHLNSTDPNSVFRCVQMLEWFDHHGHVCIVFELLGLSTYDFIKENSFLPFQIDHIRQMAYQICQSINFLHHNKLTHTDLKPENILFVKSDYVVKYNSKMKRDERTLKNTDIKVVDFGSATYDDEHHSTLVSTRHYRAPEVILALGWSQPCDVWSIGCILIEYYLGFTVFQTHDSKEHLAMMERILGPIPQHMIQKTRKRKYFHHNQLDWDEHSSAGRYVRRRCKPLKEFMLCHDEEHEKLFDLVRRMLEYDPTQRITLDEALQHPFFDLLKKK
# Cytochrome P450 3A4 (Homo sapiens), sequence (P08684 whole entry, looked up): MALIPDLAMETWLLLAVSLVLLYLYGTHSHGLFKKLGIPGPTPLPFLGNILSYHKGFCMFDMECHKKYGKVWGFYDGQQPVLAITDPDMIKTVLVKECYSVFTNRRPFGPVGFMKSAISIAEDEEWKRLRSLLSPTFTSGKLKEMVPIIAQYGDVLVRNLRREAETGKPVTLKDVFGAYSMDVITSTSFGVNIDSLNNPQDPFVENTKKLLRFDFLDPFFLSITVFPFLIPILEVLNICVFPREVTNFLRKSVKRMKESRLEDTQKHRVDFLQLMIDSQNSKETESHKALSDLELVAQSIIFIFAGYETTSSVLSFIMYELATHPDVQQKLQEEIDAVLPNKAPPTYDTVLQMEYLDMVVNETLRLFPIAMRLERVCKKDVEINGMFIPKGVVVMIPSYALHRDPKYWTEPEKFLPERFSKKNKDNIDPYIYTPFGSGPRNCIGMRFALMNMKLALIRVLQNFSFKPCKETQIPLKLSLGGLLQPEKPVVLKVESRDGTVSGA
# Cytochrome P450 2C19 (Homo sapiens), sequence (P33261 whole entry, looked up): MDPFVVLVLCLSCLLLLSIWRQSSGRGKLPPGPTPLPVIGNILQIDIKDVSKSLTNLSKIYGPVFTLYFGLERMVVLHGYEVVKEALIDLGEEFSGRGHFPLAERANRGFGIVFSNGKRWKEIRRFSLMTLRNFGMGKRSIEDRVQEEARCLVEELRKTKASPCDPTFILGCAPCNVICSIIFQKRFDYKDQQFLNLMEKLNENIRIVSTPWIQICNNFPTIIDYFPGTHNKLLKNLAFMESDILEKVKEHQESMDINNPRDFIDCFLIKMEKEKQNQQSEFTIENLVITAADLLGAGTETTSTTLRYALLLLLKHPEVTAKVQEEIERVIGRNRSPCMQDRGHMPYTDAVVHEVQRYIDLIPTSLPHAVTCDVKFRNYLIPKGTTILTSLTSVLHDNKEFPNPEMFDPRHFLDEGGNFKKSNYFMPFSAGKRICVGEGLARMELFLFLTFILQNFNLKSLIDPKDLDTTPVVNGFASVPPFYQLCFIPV
SMILES,Potency [1] [µM],"activity change, negative = inhibition [2] [%]",Potency [3],"activity change, negative = inhibition [4] [%]","activity, negative = inhibition [5]",Potency [6] [µM],Potency [7] [µM],Potency [8],Potency [9],Potency [10],Potency [11],Potency [12],Potency [13],Potency [14],Potency [15],outcome [16],Potency [17],Potency [18],Potency [19],"activity change, negative = inhibition [18]"
CN(C)c1ccc(-c2cncnc2-n2ccnc2)cc1,> 11.4,-3.44,2.51 µM (active),4.48,10.2%,> 46,> 46,inactive,inactive,2.51 µM (active),inactive,3.98 µM (active),14.1 µM (active),25.1 µM (active),inactive,inactive,,,,
COc1ccccc1CNc1ncncc1-c1ccc(C(=O)N(C)C)cc1,> 11.4,-10.9,12.6 µM (active),1.11,9.05%,> 46,> 46,inactive,inactive,2.51 µM (active),inactive,,12.6 µM (active),14.1 µM (active),inactive,inactive,,,,
Cc1cnc(CNc2cc(-c3ccc(C(=O)N(C)C)cc3)ncn2)cn1,> 11.4,19.2,inactive,15.2,6.75%,> 46,> 46,inactive,inactive,,,,12.6 µM (active),14.1 µM (active),inactive,inactive,,,,
N#Cc1cccc(-c2ccc3ncnc(NC4CCNCC4)c3c2)c1,> 11.4,-6.77,15.8 µM (active),3.08,-3.89%,> 46,> 46,inactive,inactive,,,,12.6 µM (active),14.1 µM (active),inactive,inactive,,,,
CC(=O)NCCNc1ncnc2ccc(-c3ccc4c(c3)OCO4)cc12,> 11.4,-23.9,0.501 µM (active),12.4,-10.3%,> 46,> 46,inactive,inactive,5.01 µM (active),inactive,6.31 µM (active),0.141 µM (active),0.0891 µM (active),inactive,inactive,,,,
Cc1cccc(CNc2ccnc(-c3ccccc3Cl)n2)c1,,-2.43,1.58 µM (active),-3.52,-10.7%,> 46,> 46,inactive,,3.98 µM (active),inactive,1.26 µM (active),inactive,inactive,28.2 µM (active),inactive,inactive,,,
CCNc1ncc2nc(-c3ccc(Cl)cc3)c(=O)n(C)c2n1,,23.6,0.398 µM (active),20,,> 9.22,> 46,inactive,inactive,,,,inactive,inactive,inactive,inactive,inactive,,,
CN(C)c1ncc2nc(-c3cc(F)cc(F)c3)c(=O)n(Cc3ccc(F)cc3)c2n1,,,inactive,,,> 46,> 46,inactive,inactive,,inactive,,inactive,inactive,inactive,inactive,inactive,inactive,3.16 µM (active),
COc1ccc2[nH]cc(CCNc3ccnc(-c4ccc(N(C)C)cc4)n3)c2c1,,11.2,0.631 µM (active),,,> 46,> 46,,inactive,5.01 µM (active),inactive,6.31 µM (active),15.8 µM (active),14.1 µM (active),inactive,inactive,inactive,,,
CNc1nc(-c2c(C)noc2C)nc2ccccc12,,5.72,,8.72,-5.04%,> 46,> 46,inactive,inactive,,inactive,,17.8 µM (active),20 µM (active),,inactive,inactive,,,37.6% [at 2.29 µM]
COc1cccc(Cn2c(=O)c(CCc3ccccc3)nc3cncnc32)c1,> 11.4,-12.1,12.6 µM (active),-7.87,-9.09%,> 9.22,> 46,inactive,inactive,2.51 µM (active),inactive,,inactive,inactive,inactive,inactive,,,,
CCNc1ncc2nc(-c3cccs3)c(=O)n(CCc3ccccc3)c2n1,,,10 µM (active),,98% [activator] (active),> 9.22,> 46,inactive,,,inactive,,inactive,inactive,inactive,inactive,inactive,,1 µM (active),
